Screens (PubChem BioAssay)
In the library only some 2.4% were active in any assay of this set; here they are far more common.
M1 antag – antagonists of human M1 muscarinic receptor; CHO-K1 hM1, Fluo-8 calcium fluorescence, ACh EC80 antagonist; inhibition, % at 3 µM; 360,000 compounds, 1.3% hits; AID 588852;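 active means percent inhibition above its own plate's cutoff, namely the mean of that plate's compound wells plus 3 SD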;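 further: peak over basal fluorescence ratio during 140 s after agonist addition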
Target sequence (P11229 whole entry, looked up): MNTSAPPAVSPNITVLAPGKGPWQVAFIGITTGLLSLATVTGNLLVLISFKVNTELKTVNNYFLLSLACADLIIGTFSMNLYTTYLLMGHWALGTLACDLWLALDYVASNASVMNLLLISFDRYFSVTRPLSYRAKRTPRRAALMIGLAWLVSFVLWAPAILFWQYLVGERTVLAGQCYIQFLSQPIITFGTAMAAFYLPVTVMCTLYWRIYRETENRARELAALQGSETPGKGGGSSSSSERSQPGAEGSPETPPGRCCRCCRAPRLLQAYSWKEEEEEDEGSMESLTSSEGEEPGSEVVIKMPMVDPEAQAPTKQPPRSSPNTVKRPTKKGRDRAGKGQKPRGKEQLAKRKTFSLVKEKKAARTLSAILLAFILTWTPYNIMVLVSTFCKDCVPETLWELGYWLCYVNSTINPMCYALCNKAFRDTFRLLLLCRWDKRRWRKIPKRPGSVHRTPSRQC
M1 ag – agonists of human M1 muscarinic receptor. CHO-K1 hM1, Fluo-8 calcium fluorescence, agonist mode; 0% DMSO, 100% acetylcholine EC100. activation, % at 3 µM. 360,000 compounds, 0.33% hits. AID 588814;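 active means activation above the run's mean compound activation plus 3 SD, cut at about 16% in these data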;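 further: peak over basal fluorescence ratio within a 140 s kinetic read after compound addition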
CHRM1 PAM – potentiates human M1 receptor response to acetylcholine | activation, % at 3 µM | P11229 | CHO-K1 hM1, Fluo-8 calcium fluorescence, ACh EC20; 0% = ACh EC20, 100% = maximal ACh | 360,000 compounds, 0.088% hits | AID 588819; in the data active means activation above about 19%, passing the limit was not always enough
CHO-K1 Ca PAM – M1 PAM counterscreen hit in parental CHO-K1 cells; ATP EC20, Fluo-8 calcium fluorescence; 0% at ATP EC20, 100% at ATP max; activation, % at 3 µM; 360,000 compounds, 0.02% hits;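 active means activation above the run cutoff, the mean activation of all test compounds plus 3 SD, cut at about 40% in these data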;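 further: peak over basal fluorescence ratio in a 140 s read after ATP addition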
CHO-K1 Ca ag – M1 agonist counterscreen hit in parental CHO-K1 cells; 360,000 compounds, 0.48% hits; AID 602248; Fluo-8 calcium fluorescence; scaled to maximal ATP response, vehicle zero; activation, % at 3 µM; in the data active means activation above about 15%;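 further: untransfected CHO-K1 host cells lacking M1 receptor as counterscreen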
CHO-K1 Ca antag – counter-screen for M1 antagonists: effect in parental CHO-K1 cells. ATP-induced calcium, Fluo-8 fluorescence. AID 602250. inhibition, % at 3 µM. 360,000 compounds, 0.6% hits;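 active means inhibition above a per-plate cutoff, the plate's mean sample inhibition plus 3 SD, cut at about 24% in these data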
Hits are given with their value; . = inactive; / = no result shown.

SMILES	M1 antag	M1 ag	CHRM1 PAM	CHO-K1 Ca PAM	CHO-K1 Ca ag	CHO-K1 Ca antag
COc1cc(C)c(Cl)c(C)c1S(=O)(=O)NCc1cccnc1	.	.	.	.	.	27.3
CCCCCCOC1(c2ccccc2)OC(=O)c2ccccc21 (stereo not drawn)	.	.	.	.	.	.
O=C(c1cccc(Cl)c1)N1CCN(c2ccccn2)CC1	.	.	.	.	.	.
O=C(COc1ccc(S(=O)(=O)Nc2ccc(Cl)cc2)cc1)N1CCOCC1	.	17.7	.	.	.	.
CC(=O)Nc1cccc(NC(=O)CSc2nc(=O)n(CCN3CCOCC3)c3c2CCCC3)c1	.	.	.	.	.	.
O=C(COc1ccc2c(c1)OCO2)NCc1cccs1	.	.	.	.	.	.
CC(=O)ON1C(C)(C)Cc2noc(N)c2C1(C)C	.	.	.	.	.	.
Cc1ccc(Cl)cc1N1CCN(C(=O)CSc2nnc3n2C(C)(C)Cc2ccccc2-3)CC1	50	.	.	.	.	.
CC(C)Nc1nc(NCCN2CCNC2=O)c2sccc2n1	.	.	.	.	.	.
CCCCN1C(=O)Cc2c1nc(N)c1c(N)nc(N(CCC)CCC)c(C#N)c21	.	.	.	.	.	24.6
Cc1onc(-c2c(Cl)cccc2Cl)c1C(=O)N1CCc2ccccc21	68	.	.	.	.	.
CN(Cc1ccccc1)c1nc2c(c(=O)n(C)c(=O)n2C)n1CCCc1ccccc1	33.8	.	.	.	.	.
Cn1c(N)c(C(=O)CSc2nnnn2-c2ccccc2)c(=O)n(C)c1=O	.	.	.	.	.	.
CC(OC(=O)c1cc(=O)c2cc(Cl)ccc2o1)C(=O)N1CCCC1 (stereo not drawn)	.	.	.	.	.	.
CCN1CCN(CCCNC(=O)C2CCN(c3nnc(-n4cccc4)s3)CC2)CC1	.	.	.	.	.	.
O=C(NCC1CCCO1)C1CCN(C2CCN(CCCC3CCCC3)CC2)CC1 (stereo not drawn)	.	.	.	.	.	.
CCOC(=O)N1CCC(N2CCN(C3CCCC3)C(CCO)C2)CC1 (stereo not drawn)	47	.	.	.	.	.
CCC(C)c1ccccc1NC(=O)c1cc(C)no1 (stereo not drawn)	.	.	.	.	.	.
O=C1N[C@@H](c2ccccc2)COC(=O)[C@@H](Cc2ccc(F)cc2)C/C=C\C[C@@H]1CC(=O)N(CCO)Cc1ccccc1	.	.	.	.	17	.
CC(=O)N1c2ccc(S(=O)(=O)NCC3CCC(C(=O)NCc4ccco4)CC3)cc2CC1C (stereo not drawn)	.	.	.	.	.	.
O=C(CN(C(=O)CCC(=O)Nc1nccs1)c1ccccc1F)NCc1ccc(F)cc1	.	.	.	.	.	.
O=C(c1coc2ccccc2c1=O)N1CCN(c2cccc(C(F)(F)F)c2)CC1	53.9	.	.	.	.	.
COc1ccc(-c2cc(C(=O)N(C)CC(=O)Nc3cccc(F)c3)c3ccccc3n2)cc1OC	37	.	.	.	.	.
COc1ccccc1CN1CCC(n2nccc2NC(=O)CCOc2ccccc2)CC1	.	.	.	.	.	.
CC/C(=N/N=C(/CC)c1ccc(O)cc1)c1ccc(O)cc1	.	.	.	.	.	.
SMILES	M1 antag	M1 ag	CHRM1 PAM	CHO-K1 Ca PAM	CHO-K1 Ca ag	CHO-K1 Ca antag
Cc1ccc(C2(c3noc(CN(C)Cc4ccccn4)n3)CCCC2)cc1	38.2	.	.	.	.	.
COCCN(C(=O)COC(=O)CCSc1ccc(F)cc1)c1c(N)n(Cc2ccccc2)c(=O)[nH]c1=O	.	.	.	.	.	.
COc1cc(/C=N\NC(=O)c2ccc(-c3ccccc3)cc2)cc(Br)c1O	.	.	.	.	.	.
COc1ccccc1CNC(=O)COC(=O)c1n[nH]c2ccccc12	.	.	.	.	.	.
Cc1ccc(-n2c(-c3ccccc3)c[n+]3c2CCc2ccccc2-3)c(C)c1	55	.	.	.	.	.
CCN(CC)S(=O)(=O)c1cccc(C(=O)OCC(=O)c2ccc3c(c2)NC(=O)CO3)c1	.	.	.	.	17	.
CC1CC(C)(C)OC(C[N+]2(C)CCCCC2)O1 (stereo not drawn)	34.9	.	.	.	.	.
COc1ccc(C(CCNCc2ccc(OC(C)C)cc2)C(C)C)cc1 (stereo not drawn)	35.5	.	.	.	.	.
COc1ccc(N2CCN(c3c(S(=O)(=O)c4ccccc4)cnc4ccc(OC)cc34)CC2)cc1	.	.	.	.	.	.
CN(Cc1ccccc1)S(=O)(=O)c1ccc(Cl)c(C(=O)NCc2cccnc2)c1	.	.	.	.	.	.
COc1ccc(NC(=O)COc2ccccc2)cc1Cl	.	.	.	.	.	.
Cc1cc(C)cc(N(CCC#N)C(=O)COC(=O)C2CCN(c3ccc(C(F)(F)F)cn3)CC2)c1	30	.	.	.	.	.
O=C(NCc1nc2ccccc2[nH]1)c1ccc(Cl)c(S(=O)(=O)N2CCCC2)c1	.	.	.	.	.	.
COc1ccc(C(=O)OCC(=O)Nc2cccc(C(C)=O)c2)c(OC)c1OC	.	.	.	.	16	.
CCCN(CCC)CCOc1cc(C)ccc1C(C)C	.	.	.	.	.	.
CCN(CC)C(=O)C1=C(C)N(CCC2=CCCCC2)C(=O)C(CC(=O)NCC2CCCCC2)C1 (stereo not drawn)	.	.	.	.	.	24.7
O=C(Nc1ccc(Cl)cc1)Nc1ccccc1NS(=O)(=O)c1cccs1	33.5	.	.	.	15.5	34.4
C[C@@H]1CCCCO[C@H](CN(C)S(=O)(=O)c2cccs2)[C@H](C)CN([C@@H](C)CO)C(=O)c2cc(NC(=O)NC3CCCCC3)ccc2O1	.	.	.	.	.	.
O=[N+]([O-])C(/C=C(\Cl)[N+](=O)[O-])=C1N(Cc2ccc(Cl)nc2)CCN1Cc1ccc(Cl)nc1	.	.	.	.	.	.
Nc1nc2c(ncn2[C@@H]2O[C@H](CNCc3ccc4ncccc4c3)[C@@H](O)[C@H]2O)c(=O)[nH]1	.	.	.	.	.	.
COc1ccc(CCNc2nc(-c3cccnc3)nc3ccccc23)cc1OC	24.6	.	.	.	.	.
OC(C#CCN1CCCC1)(c1ccccc1)c1ccccc1	100	.	.	.	.	.
O=C(c1ccccc1Cl)N1CCNCC1	.	.	.	.	.	.
Cc1ccc(S(=O)(=O)N2CCN(C(=O)[C@H](Cc3ccccc3)NC(=O)c3ccco3)CC2)cc1C	.	.	.	.	.	.
O=C(CNC(=O)c1cccs1)N=Nc1c(O)[nH]c2ccc([N+](=O)[O-])cc12	.	.	.	.	.	.
O=C(NCc1cccnc1)Nc1cccc([N+](=O)[O-])c1	.	.	.	.	.	.
CCN(Cc1nc(-c2ccc(OC)cc2)no1)C(=O)c1ccoc1C	.	.	.	.	.	.
